Calls of active or inactive are those of the source. Rule for the calls: active = hit-call score of the fitted dose curve at least 0.9, where 1 is the maximum; inactive = score below 0.9.
How the values were obtained:
[1] = ATG_CRE_CIS: Attagene CIS-FACTORIAL HepG2 Assay for human cAMP Responsive Element (CRE) binding protein 3 (AID 2282926); settings: HepG2 CRE cis-reporter, Attagene multiplexed mRNA; actives raise or lower the signal
Procedure, shortened: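 Endogenous transcription factor activity read via CRE-regulated reporter transcripts in transfected HepG2 cells. After 24 h exposure, RNA was reverse-transcribed, amplified, fluorescently labelled and sized by capillary electrophoresis; gain or loss fitted against DMSO.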

[2] = target: CCAAT/enhancer-binding protein beta (Homo sapiens) (UniProt P17676); test: ATG_C_EBP_CIS: Attagene CIS-FACTORIAL HepG2 Assay for human CCAAT/Enhancer Binding Protein (C/EBP) beta (AID 2282927); settings: HepG2 Attagene cis-factorial transcription factor reporter; actives raise or lower the signal
Sequence of CCAAT/enhancer-binding protein beta (Homo sapiens) (P17676 whole entry, looked up, the tested form may be a part): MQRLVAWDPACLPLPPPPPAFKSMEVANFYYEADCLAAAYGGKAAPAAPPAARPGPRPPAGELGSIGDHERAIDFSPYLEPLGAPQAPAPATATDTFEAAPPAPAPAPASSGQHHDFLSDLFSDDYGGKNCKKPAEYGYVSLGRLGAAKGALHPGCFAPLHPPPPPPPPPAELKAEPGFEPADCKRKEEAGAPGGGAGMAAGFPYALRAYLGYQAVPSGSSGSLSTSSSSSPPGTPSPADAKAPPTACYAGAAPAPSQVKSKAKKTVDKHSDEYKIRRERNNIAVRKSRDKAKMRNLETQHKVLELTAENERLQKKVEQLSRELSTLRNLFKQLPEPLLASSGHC
Procedure, shortened: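 Endogenous C/EBPb-driven reporter transcripts measured in transfected human HepG2 cells at 24 h via RT-PCR and capillary electrophoresis of labelled fragments. Activity fitted in both directions relative to DMSO baseline.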

[3] = ATG_CMV_CIS: Attagene CIS-FACTORIAL HepG2 Assay for human CMV (Internal Marker) (AID 2282928); settings: HepG2 CMV promoter reporter, transcription factor profiling; actives raise or lower the signal;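 note: endpoint acts as a background internal control marker rather than a target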
Procedure, shortened: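 Readout: fluorescent reporter cDNA fragments separated by capillary electrophoresis after RT-PCR and HpaI cut. Cells: HepG2 carrying transfected cis-promoter reporter constructs, dosed 24 h. Endpoint serves as background internal-marker control, fit bidirectionally versus DMSO.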

[4] = target: Aryl hydrocarbon receptor (Homo sapiens) (UniProt P35869); test: ATG_Ahr_CIS: Attagene CIS-FACTORIAL HepG2 Assay for human Aryl Hydrocarbon Receptor (Ahr) (AID 2282930); settings: HepG2 AhR cis-factorial reporter transcription; actives raise or lower the signal
Sequence of Aryl hydrocarbon receptor (Homo sapiens) (P35869 whole entry, looked up): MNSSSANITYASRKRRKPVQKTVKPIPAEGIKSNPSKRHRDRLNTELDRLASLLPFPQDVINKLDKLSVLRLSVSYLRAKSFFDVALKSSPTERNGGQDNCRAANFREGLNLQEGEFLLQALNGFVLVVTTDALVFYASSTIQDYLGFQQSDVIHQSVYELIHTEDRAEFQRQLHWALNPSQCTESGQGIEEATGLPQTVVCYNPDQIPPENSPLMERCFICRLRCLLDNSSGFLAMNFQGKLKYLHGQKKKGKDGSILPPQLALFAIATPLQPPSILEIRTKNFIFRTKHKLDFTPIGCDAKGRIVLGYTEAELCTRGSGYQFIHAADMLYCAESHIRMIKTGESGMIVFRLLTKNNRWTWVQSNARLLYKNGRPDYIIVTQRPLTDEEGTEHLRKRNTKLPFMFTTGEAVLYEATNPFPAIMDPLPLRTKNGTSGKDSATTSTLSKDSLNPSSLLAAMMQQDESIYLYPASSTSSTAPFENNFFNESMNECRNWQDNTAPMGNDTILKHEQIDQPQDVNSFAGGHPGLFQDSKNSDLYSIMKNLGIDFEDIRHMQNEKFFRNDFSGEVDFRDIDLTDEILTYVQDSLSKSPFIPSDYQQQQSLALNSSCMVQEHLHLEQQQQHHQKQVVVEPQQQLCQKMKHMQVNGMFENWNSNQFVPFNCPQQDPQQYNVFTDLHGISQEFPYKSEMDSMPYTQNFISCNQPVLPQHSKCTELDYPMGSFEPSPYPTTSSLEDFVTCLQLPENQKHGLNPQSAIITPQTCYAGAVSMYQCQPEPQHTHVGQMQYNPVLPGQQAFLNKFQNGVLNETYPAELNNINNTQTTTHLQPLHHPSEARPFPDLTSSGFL
Procedure, shortened: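 Reporter mRNA levels, quantified by RT-PCR and fluorescent capillary electrophoresis, reflect endogenous AhR transcriptional activity in HepG2 cells carrying transfected cis-promoter reporter constructs. Readout at 24 h post-dose; gain or loss fitted against DMSO baseline.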

[5] = ATG_AP_1_CIS: Attagene CIS-FACTORIAL HepG2 Assay for human Activator Protein 1 (AP-1) (AID 2282931); settings: HepG2 Attagene cis-factorial AP-1 reporter mRNA; actives raise or lower the signal
Procedure, shortened: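 Cis-regulated reporter units transiently expressed in HepG2 report endogenous transcription-factor activity. Signal: reporter mRNA at 24 h, via RT-PCR and fluorescent capillary electrophoresis. Endpoint derived by bidirectional fitting, DMSO as negative control.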

[6] = ATG_AP_2_CIS: Attagene CIS-FACTORIAL HepG2 Assay for human Activator Protein 2 (AP-2) (AID 2282932); settings: HepG2 AP-2 cis-reporter, Attagene transcription factor profiling; actives raise or lower the signal
Procedure, shortened: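 Transiently transfected HepG2 cells are exposed to chemical for 24 h. Reporter transcripts are then measured as fluorescence following RT-PCR and capillary separation, and gain- or loss-of-signal is fitted relative to DMSO.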

[7] = ATG_BRE_CIS: Attagene CIS-FACTORIAL HepG2 Assay for human Bone Morphogenetic Protein (BMP) Response Element (BRE) (AID 2282933); settings: HepG2 BMP response element reporter, Attagene transcription factor profiling; actives raise or lower the signal
Procedure, shortened: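 A HepG2 multiplex reporter system measured inducible reporter mRNA 24 h post-dosing. Detection: RT-PCR, 6-FAM primer extension, HpaI digestion, capillary electrophoresis. Activity fitted bidirectionally relative to DMSO.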

[8] = target: Retinoic acid receptor alpha (Homo sapiens) (UniProt P10276); test: ATG_DR5_RAR_CIS: Attagene CIS-FACTORIAL HepG2 Assay for human Retinoic Acid Receptor Alpha (RARE), DR5 submotif (AID 2282934); settings: HepG2 Attagene cis-factorial RARE DR5 reporter, mRNA; actives raise or lower the signal;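 for AC50: reporter responds to endogenous RAR alpha beta and gamma in HepG2 not RARA alone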
Sequence of Retinoic acid receptor alpha (Homo sapiens) (P10276 whole entry, looked up): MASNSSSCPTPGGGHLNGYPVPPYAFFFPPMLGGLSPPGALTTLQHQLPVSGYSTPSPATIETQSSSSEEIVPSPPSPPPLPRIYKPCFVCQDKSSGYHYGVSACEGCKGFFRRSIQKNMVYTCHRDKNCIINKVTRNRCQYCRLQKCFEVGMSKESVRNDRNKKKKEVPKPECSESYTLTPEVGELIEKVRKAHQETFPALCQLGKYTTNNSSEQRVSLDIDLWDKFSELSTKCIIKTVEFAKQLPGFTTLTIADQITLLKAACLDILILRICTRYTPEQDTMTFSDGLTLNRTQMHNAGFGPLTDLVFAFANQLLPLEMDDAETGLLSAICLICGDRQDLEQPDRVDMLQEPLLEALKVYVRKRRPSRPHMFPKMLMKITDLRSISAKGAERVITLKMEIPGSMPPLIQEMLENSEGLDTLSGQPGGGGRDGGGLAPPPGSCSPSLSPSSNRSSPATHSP
Procedure, shortened: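 Reporter transcripts from a DR5-regulated unit, measured via RT-PCR plus capillary electrophoresis, reflect endogenous RAR activity in transiently transfected human HepG2 liver cells. Exposure lasted 24 h; gain or loss of signal scored against DMSO.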

[9] = target: Transcription factor E2F1 (Homo sapiens) (UniProt Q01094); test: ATG_E2F_CIS: Attagene CIS-FACTORIAL HepG2 Assay for human E2F Transcription Factor 1 (AID 2282935); settings: HepG2 Attagene cis-reporter, E2F reporter RNA transcripts; actives raise or lower the signal
Sequence of Transcription factor E2F1 (Homo sapiens) (Q01094 whole entry, looked up): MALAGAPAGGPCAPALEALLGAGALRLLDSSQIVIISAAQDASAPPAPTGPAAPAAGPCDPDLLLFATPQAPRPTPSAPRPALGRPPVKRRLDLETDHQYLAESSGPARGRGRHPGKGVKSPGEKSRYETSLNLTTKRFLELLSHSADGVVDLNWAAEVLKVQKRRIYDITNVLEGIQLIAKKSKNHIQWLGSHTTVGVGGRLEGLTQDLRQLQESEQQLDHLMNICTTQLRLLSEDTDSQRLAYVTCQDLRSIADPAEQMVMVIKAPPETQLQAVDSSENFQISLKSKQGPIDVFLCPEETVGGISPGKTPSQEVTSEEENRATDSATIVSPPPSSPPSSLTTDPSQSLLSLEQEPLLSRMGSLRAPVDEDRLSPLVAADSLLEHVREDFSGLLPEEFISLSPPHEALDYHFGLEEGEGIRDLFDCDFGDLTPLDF
Procedure, shortened: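 Fluorescent RT-PCR products, digested with HpaI for 2 h at 37 C, are separated by capillary electrophoresis. Source RNA comes from transfected HepG2 cultures treated for 24 h.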

[10] = ATG_E_Box_CIS: Attagene CIS-FACTORIAL HepG2 Assay for human Enhancer Box (E-box) (AID 2282936); settings: HepG2 E-box cis-reporter transcription, actives raise or lower the signal
Procedure, shortened: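 Fluorescent reporter fragments separated by capillary electrophoresis gave the signal; mRNA came from HepG2 cells transfected with cis-element reporters and treated 24 h. Curves fitted bidirectionally relative to DMSO controls.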

[11] = ATG_M_61_CIS: Attagene CIS-FACTORIAL HepG2 Assay for M61 Transcription Factor (Internal Marker) (AID 2282937); settings: HepG2 Attagene CIS-FACTORIAL M61 internal marker reporter; actives raise or lower the signal
Procedure, shortened: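 Background-control endpoint: HepG2 cells with cis-regulated reporter constructs, 24 h exposure, reporter mRNA detected via fluorescent primer extension and capillary electrophoresis; values from bidirectional fitting with DMSO baseline.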

[12] = ATG_EGR_CIS: Attagene CIS-FACTORIAL HepG2 Assay for human Early Growth Response 1 (EGR1) (AID 2282938); settings: HepG2 Attagene CIS-FACTORIAL EGR reporter mRNA; actives raise or lower the signal
Procedure, shortened: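 Endpoint derived by bidirectional fitting versus DMSO vehicle. Method: cis-promoter reporter units transfected into HepG2, 24 h dosing, RNA isolation, RT-PCR with 6-FAM primer extension and HpaI digestion, then capillary electrophoresis fluorescence detection.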

[13] = ATG_M_19_CIS: Attagene CIS-FACTORIAL HepG2 Assay for M19 Transcription Factor (Internal Marker) (AID 2282939); settings: HepG2 Attagene CIS-FACTORIAL M19 internal marker reporter; actives raise or lower the signal
Procedure, shortened: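 Chemical-treated HepG2 (24 h) with MRTU constructs; reporter transcripts detected by fluorescent RT-PCR fragment analysis on capillary electrophoresis. Internal background marker, DMSO as baseline.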

[14] = ATG_Ets_CIS: Attagene CIS-FACTORIAL HepG2 Assay for human Erythroblast Transformation Specific (ETS) (AID 2282941); settings: HepG2 ETS cis-reporter transcription, actives raise or lower the signal
Procedure, shortened: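 RT-PCR/capillary electrophoresis fluorescence read-out of reporter mRNA; HepG2 transient multi-reporter transfection; 24 h compound exposure; gain or loss of signal fitted bidirectionally relative to DMSO.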

[15] = target: Hepatocyte nuclear factor 3-beta (Homo sapiens) (UniProt Q9Y261); test: ATG_FoxA2_CIS: Attagene CIS-FACTORIAL HepG2 Assay for human Forkhead box A2 (FOXA2) (AID 2282942); settings: HepG2 cis-reporter transcription factor activity, 24 h; actives raise or lower the signal
Sequence of Hepatocyte nuclear factor 3-beta (Homo sapiens) (Q9Y261 whole entry, looked up): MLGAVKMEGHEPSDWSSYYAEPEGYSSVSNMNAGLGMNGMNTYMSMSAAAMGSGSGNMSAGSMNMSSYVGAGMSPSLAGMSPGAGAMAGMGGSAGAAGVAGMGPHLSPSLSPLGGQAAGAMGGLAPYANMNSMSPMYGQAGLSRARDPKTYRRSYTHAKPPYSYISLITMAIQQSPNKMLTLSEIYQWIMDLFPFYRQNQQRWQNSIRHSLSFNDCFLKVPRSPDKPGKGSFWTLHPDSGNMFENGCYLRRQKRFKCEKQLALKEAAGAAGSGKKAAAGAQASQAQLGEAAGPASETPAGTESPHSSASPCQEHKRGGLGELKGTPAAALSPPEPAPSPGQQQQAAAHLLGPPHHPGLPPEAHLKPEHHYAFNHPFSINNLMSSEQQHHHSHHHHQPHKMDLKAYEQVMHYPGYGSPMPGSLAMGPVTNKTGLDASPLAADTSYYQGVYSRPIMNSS
Procedure, shortened: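 Measured: reporter mRNA induction or loss in HepG2 transiently carrying multiple cis-regulated reporter units, 24 h after dosing. Quantified by RT-PCR plus capillary electrophoresis, normalised to DMSO.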

[16] = ATG_FoxO_CIS: Attagene CIS-FACTORIAL HepG2 Assay for human Forkhead box O (FoxO) (AID 2282943); settings: HepG2 Attagene cis-reporter, FoxO element, mRNA; actives raise or lower the signal
Procedure, shortened: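 Endogenous transcription factor activity read from multiplexed cis-promoter reporter transcripts in transiently transfected HepG2, 24 h after dosing. Reporter RNA measured via RT-PCR plus capillary electrophoresis of FAM-labeled products; gain or loss relative to DMSO.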

[17] = ATG_GATA_CIS: Attagene CIS-FACTORIAL HepG2 Assay for human GATA Binding Protein (AID 2282944); settings: HepG2 GATA cis-element reporter, Attagene multiplex mRNA; actives raise or lower the signal
Procedure, shortened: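 Transfected cis-reporter HepG2 cells were treated with chemicals for 24 hours. Total RNA was then converted to cDNA, amplified with reporter-specific primers and analysed by fluorescent capillary electrophoresis, using DMSO-treated wells as baseline.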

[18] = ATG_GLI_CIS: Attagene CIS-FACTORIAL HepG2 Assay for human Zinc Finger Protein GLI1 (AID 2282945); settings: HepG2, Attagene cis-factorial reporter mRNA, GLI element; actives raise or lower the signal
Procedure, shortened: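 Bidirectional curve fits relative to DMSO, using reporter mRNA levels from RT-PCR plus capillary electrophoresis. Cells were HepG2 transiently carrying cis-regulated reporter constructs, harvested 24 h after dosing.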

Measured: AC50

CC(=O)C1(C)CC2=C(CCCC2(C)C)CC1C (centres undefined)
inactive: [1] | [2] | [7] | [9] | [11] | [12] | [14] | [17]
active: [3] 76.8 µM | [4] 126 µM | [5] 93.3 µM | [6] 76.1 µM | [8] 100 µM | [10] 83.2 µM | [13] 157 µM | [15] 181 µM | [16] 100 µM | [18] 53.8 µM

CC1(C)C(=O)N(Cl)C(=O)N1Br
inactive: all assays above

NC(=S)NNC(N)=S
not listed: [8] | [10]
inactive: all other assays above

CCCOC(=O)c1c(Cl)c(Cl)c(Cl)c(Cl)c1C(=O)OCCC
active: [1] 171 µM | [3] 73.6 µM | [5] 178 µM | [9] 59.9 µM | [18] 74.8 µM
not listed: [14]
inactive: all other assays above

CCOc1ccc(NC(=O)CC(C)O)cc1 (centres undefined)
inactive: all assays above

CCc1ncc(C)[nH]1
not listed: [14]
inactive: all other assays above

COC(CC(C)CCCC(C)(C)O)OC (centres undefined)
not listed: [17]
inactive: all other assays above

Clc1cc(Cl)c(-c2c(Cl)c(Cl)cc(Cl)c2Cl)cc1Cl
active: [3] 30.4 µM | [5] 35 µM
inactive: all other assays above

Reference: PubChem BioAssay (EPA / NIEHS)
